B1: ENSMUSG00000031028.612|Tub|38:42 (ssRNA)
RNA: GGGAGUUCUACAGUCCGACGAUCGCUUCGAUAUCCGCAUGCUAUGAGCAGCUAGAGCAUUUGAGCAACCCAUGUAAUCUUACACAUUCCCUCCCUGUAAGAAGGCCUGUCAGAGCUUGCUGUAGGAGUUAGGGUAAAUGAAAGUUAGUCCUGGCUCUCAUCACCACCUUUCCUAGCUCAUCACUGUGCCUUCUUUCUUCCCUAAGAAAGACAAUGCACCCCUCUCUUCUGUUCUCCUGCCCCUUCGCCCCCACUGAGGUCCAGGUAGAGCAGAUGAGGCUGAAAUGUAGAGUGUUCUAUAGAGCUCUUGCGGUCGCACUAGUGUGGAAUUCUCGGGUGUCAAGG
B2: ENSMUSG00000043670.77|Diras1|85:90 (ssRNA)
RNA: GGGAGUUCUACAGUCCGACGAUCGCUUCGAUAUCCGCAUGCUAGGAUCUGAAAACAGGGACCUGGCUAAGGAACUGCUCAUCCCAGUCAGGCCCAGAGAGGUUACCUUGCCUCUCCAUCUCUGUCCCACACACCCCAGCCAUGCCCACUGUCCCUGUCCCUCACAUUCUAUCACUGUGACCUCUGGGGAGUGCCCAUUGACCUCAUCUUCCUUCACUAAUAUCUUAUUUCUUUCACCUGAUCCUGUCCUUUCCCCGUGACCUCUGACCUGUGGCCUUCCCUGGGUCCAGAACACCCCUGUCCUCUCUUGCGGUCGCACUAGUGUGGAAUUCUCGGGUGUCAAGG
B3: ENSMUSG00000090935.47|Synj2bp (ssRNA)
RNA: GGGAGUUCUACAGUCCGACGAUCGCUUCGAUAUCCGCAUGCUAGCGGGAUGUGCUGUGUCCCUGAGAGUACAGCACAGGGUAGGUAUUACCUGCACCUGGAUAUGGGACAGUAGGCUUUUACACUGUUCUUGUGAAUAGGUUUGUAAGCUUCAAAGUCUGCUUUACUUUAUCUUCUGUUAUGAUUGCCUUUGUCAGCAUAGGCAGGAGUCCUUUAGGAUUUCUGCCUAUCAGUAAAAGAAGUAUGUAACCCAAGUUCUACCUUCAGUGGAUUAAAGUUUCAUUAAGUGAAAAUGGAAAGAAAGCUCUUGCGGUCGCACUAGUGUGGAAUUCUCGGGUGUCAAGG
B4: ENSMUSG00000058297.314|Spock2 (ssRNA)
RNA: GGGAGUUCUACAGUCCGACGAUCGCUUCGAUAUCCGCAUGCUAGCUGAGGCUUCCAGGACAAAGCCCCAGUCUGGCUCUCCCCCAGCCUCUCAGGGGCACUGGCUGGUCACAUCCACUGAGUAUUGAUCGGUUGGACUUUAGGGAAGAGCCUCCUCCUUCCCAUUCCUUUCUGCCACCCUGGAAUGGCCACCUUAAUCGUCAUCUCCUCGGGGGGAAUACGGAAAUGUCACCAAGCUCCAUAAAGUGCUUCUCAUUCCACGACACAGUUCUGACUCUCCGGGUGACUGUCACCUGCUCCCAUCCUCUUGCGGUCGCACUAGUGUGGAAUUCUCGGGUGUCAAGG
B5: ENSMUSG00000031028.648|Tub (ssRNA)
RNA: GGGAGUUCUACAGUCCGACGAUCGCUUCGAUAUCCGCAUGCUACCAGGUAGAGCAGAUGAGGCUGAAAUGUAGAGUGUUCUAUAGAGCAUCUCAGUAGCAUAGAAGGAGAAGCCCAGCUCCAACCUCCUGGACCCCAUACUGGUGACCAGCUUGGUGAGGACAGGCAAAAUUUCUCUAGCUGAGAGCACACUUAGCCAGUUUUCACGCCUAGAACAUAUAUGUCGAUUUGCACAUGAUUGUCUUUUCCUAUUUUGGAGUGGUCAGACAUUUUAUUUUUGUUCAAAAUUAUCUGGAGUUUUAGACUCUUGCGGUCGCACUAGUGUGGAAUUCUCGGGUGUCAAGG
B6: ENSMUSG00000032194.138|Kank2 (ssRNA)
RNA: GGGAGUUCUACAGUCCGACGAUCGCUUCGAUAUCCGCAUGCUAUGACUUGGAAAUGACCAACUUACAAGAAGUUAUGCUGACCUCCCUGUUCCCCACGGGGAGUGCUUGGCAGAGGAGACUACUUCUAGAAAUACUUUCAGACCUACAGACAAAAAAGAAAAAAGGCCAUUCCGGAGUGACUCCCAGCAUCACAGCCCAGAACCUCCUCCUCAAAGGAGAGUAAACAGAGACUGUGAUACUGACCAAGUACAGGCGCUCGCUAUGAAGCCCAUAUGUUCCUGAUUAAGAGCUGGCUGGCCUCACUCUUGCGGUCGCACUAGUGUGGAAUUCUCGGGUGUCAAGG
B7: ENSMUSG00000061578.1543|Ksr2 (ssRNA)
RNA: GGGAGUUCUACAGUCCGACGAUCGCUUCGAUAUCCGCAUGCUACACUAUGUAUAUUUGUAUAGAUCAUUUAUAAAGUUUUCUACACUUCUCAAAAAAAAAAAUAUUUCUAACCUUGGCUGUUGGACAGUCUGUGAGCCUGUGAGCCGGCAAGCCUGUUGUUUCUUGUGUUUAGUGCAAUGUUAGUGAGAAUCCAGUGUCUGAGUUAUUAAUGCCAAUAAAGAAUUUGAGAAUUACUGCAUCCGCUGCUGUCACUCCAGGUCAGAACUCUGCUGUUGUCUGUUGGAUGGAAGGAAGCUCCAGAGCUCUUGCGGUCGCACUAGUGUGGAAUUCUCGGGUGUCAAGG
B8: ENSMUSG00000058297.242|Spock2 (ssRNA)
RNA: GGGAGUUCUACAGUCCGACGAUCGCUUCGAUAUCCGCAUGCUAAGGGGACCACACUGAGCAGCUAGGCCCUGAUGCCAUGCCUCAGCACGCCCUCAGACCUCCAGGCCGGGUGGAAGGGGCUUUUACCCAGAUGUCCUGUGGGGUUUUGUGUGUCUAUUGCUCCCCACUUCCCCCUCUCAAAGGAAAUUUCCUUGAUAUAUUUGAUGAAGAAUUCCUUACCUGGGCCUCUGAUACCCUUUGGUACGCGUACGUGUGUGUGGCGCGUAUACGUGUGUGUGUGUGUGUGUGUGUGUGUGUGUGUGCUCUUGCGGUCGCACUAGUGUGGAAUUCUCGGGUGUCAAGG
B9: ENSMUSG00000058297.243|Spock2 (ssRNA)
RNA: GGGAGUUCUACAGUCCGACGAUCGCUUCGAUAUCCGCAUGCUACCACACUGAGCAGCUAGGCCCUGAUGCCAUGCCUCAGCACGCCCUCAGACCUCCAGGCCGGGUGGAAGGGGCUUUUACCCAGAUGUCCUGUGGGGUUUUGUGUGUCUAUUGCUCCCCACUUCCCCCUCUCAAAGGAAAUUUCCUUGAUAUAUUUGAUGAAGAAUUCCUUACCUGGGCCUCUGAUACCCUUUGGUACGCGUACGUGUGUGUGGCGCGUAUACGUGUGUGUGUGUGUGUGUGUGUGUGUGUGUGUGUGUGUGCUCUUGCGGUCGCACUAGUGUGGAAUUCUCGGGUGUCAAGG
B10: ENSMUSG00000058297.245|Spock2 (ssRNA)
RNA: GGGAGUUCUACAGUCCGACGAUCGCUUCGAUAUCCGCAUGCUAGCUAGGCCCUGAUGCCAUGCCUCAGCACGCCCUCAGACCUCCAGGCCGGGUGGAAGGGGCUUUUACCCAGAUGUCCUGUGGGGUUUUGUGUGUCUAUUGCUCCCCACUUCCCCCUCUCAAAGGAAAUUUCCUUGAUAUAUUUGAUGAAGAAUUCCUUACCUGGGCCUCUGAUACCCUUUGGUACGCGUACGUGUGUGUGGCGCGUAUACGUGUGUGUGUGUGUGUGUGUGUGUGUGUGUGUGUGUGUGUGUGAGAGAGAGCUCUUGCGGUCGCACUAGUGUGGAAUUCUCGGGUGUCAAGG
B11: ENSMUSG00000058297.239|Spock2 (ssRNA)
RNA: GGGAGUUCUACAGUCCGACGAUCGCUUCGAUAUCCGCAUGCUAGAACGGUGUAUCUAUCAGAGGGGACCACACUGAGCAGCUAGGCCCUGAUGCCAUGCCUCAGCACGCCCUCAGACCUCCAGGCCGGGUGGAAGGGGCUUUUACCCAGAUGUCCUGUGGGGUUUUGUGUGUCUAUUGCUCCCCACUUCCCCCUCUCAAAGGAAAUUUCCUUGAUAUAUUUGAUGAAGAAUUCCUUACCUGGGCCUCUGAUACCCUUUGGUACGCGUACGUGUGUGUGGCGCGUAUACGUGUGUGUGUGUGUGCUCUUGCGGUCGCACUAGUGUGGAAUUCUCGGGUGUCAAGG
B12: ENSMUSG00000058297.241|Spock2 (ssRNA)
RNA: GGGAGUUCUACAGUCCGACGAUCGCUUCGAUAUCCGCAUGCUAUAUCAGAGGGGACCACACUGAGCAGCUAGGCCCUGAUGCCAUGCCUCAGCACGCCCUCAGACCUCCAGGCCGGGUGGAAGGGGCUUUUACCCAGAUGUCCUGUGGGGUUUUGUGUGUCUAUUGCUCCCCACUUCCCCCUCUCAAAGGAAAUUUCCUUGAUAUAUUUGAUGAAGAAUUCCUUACCUGGGCCUCUGAUACCCUUUGGUACGCGUACGUGUGUGUGGCGCGUAUACGUGUGUGUGUGUGUGUGUGUGUGUGUGCUCUUGCGGUCGCACUAGUGUGGAAUUCUCGGGUGUCAAGG
B13: ENSMUSG00000058297.242|Spock2|105:111;209:217;228:260 (ssRNA)
RNA: GGGAGUUCUACAGUCCGACGAUCGCUUCGAUAUCCGCAUGCUAAGGGGACCACACUGAGCAGCUAGGCCCUGAUGCCAUGCCUCAGCACGCCCUCAGACCUCCAGGCCGGGUGGAAGGGGCUUUUACCCAGAUGUCCUGUGGGGUUUACACACACUAUUGCUCCCCACUUCCCCCUCUCAAAGGAAAUUUCCUUGAUAUAUUUGAUGAAGAAUUCCUUACCUGGGCCUCUGAUACCCUUUGGUACGCGUACCACACACACGCGCGUAUACCACACACACACACACACACACACACACACACACCUCUUGCGGUCGCACUAGUGUGGAAUUCUCGGGUGUCAAGG
B14: ENSMUSG00000058297.246|Spock2 (ssRNA)
RNA: GGGAGUUCUACAGUCCGACGAUCGCUUCGAUAUCCGCAUGCUACCCUGAUGCCAUGCCUCAGCACGCCCUCAGACCUCCAGGCCGGGUGGAAGGGGCUUUUACCCAGAUGUCCUGUGGGGUUUUGUGUGUCUAUUGCUCCCCACUUCCCCCUCUCAAAGGAAAUUUCCUUGAUAUAUUUGAUGAAGAAUUCCUUACCUGGGCCUCUGAUACCCUUUGGUACGCGUACGUGUGUGUGGCGCGUAUACGUGUGUGUGUGUGUGUGUGUGUGUGUGUGUGUGUGUGUGUGUGAGAGAGAGAGAGAGCUCUUGCGGUCGCACUAGUGUGGAAUUCUCGGGUGUCAAGG
B15: ENSMUSG00000058297.240|Spock2 (ssRNA)
RNA: GGGAGUUCUACAGUCCGACGAUCGCUUCGAUAUCCGCAUGCUAUGUAUCUAUCAGAGGGGACCACACUGAGCAGCUAGGCCCUGAUGCCAUGCCUCAGCACGCCCUCAGACCUCCAGGCCGGGUGGAAGGGGCUUUUACCCAGAUGUCCUGUGGGGUUUUGUGUGUCUAUUGCUCCCCACUUCCCCCUCUCAAAGGAAAUUUCCUUGAUAUAUUUGAUGAAGAAUUCCUUACCUGGGCCUCUGAUACCCUUUGGUACGCGUACGUGUGUGUGGCGCGUAUACGUGUGUGUGUGUGUGUGUGUGCUCUUGCGGUCGCACUAGUGUGGAAUUCUCGGGUGUCAAGG
B16: ENSMUSG00000058297.244|Spock2 (ssRNA)
RNA: GGGAGUUCUACAGUCCGACGAUCGCUUCGAUAUCCGCAUGCUAUGAGCAGCUAGGCCCUGAUGCCAUGCCUCAGCACGCCCUCAGACCUCCAGGCCGGGUGGAAGGGGCUUUUACCCAGAUGUCCUGUGGGGUUUUGUGUGUCUAUUGCUCCCCACUUCCCCCUCUCAAAGGAAAUUUCCUUGAUAUAUUUGAUGAAGAAUUCCUUACCUGGGCCUCUGAUACCCUUUGGUACGCGUACGUGUGUGUGGCGCGUAUACGUGUGUGUGUGUGUGUGUGUGUGUGUGUGUGUGUGUGUGUGUGAGCUCUUGCGGUCGCACUAGUGUGGAAUUCUCGGGUGUCAAGG

Whole data set: some 9,900 sequences, median “r (bound/input frequency ratio)” near 0.7, cut for the highest 2% near 6.5. Only a selection was taken, and the highest values are over-represented in it overall.

The target of this experiment is TDP-43 (Homo sapiens, UniProt Q13148 1-414). As to the kind of experiment: RNA Bind-n-Seq with designed 260-mer pool; 25 mM Tris-HCl, 150 mM KCl, 3 mM MgCl2, BSA (printed 500 mg/mL), 20 units/mL SUPERase IN; pH not stated; 500 nM RNA pool, 1 h, 4 C; TDP-43 5, 50, 500 nM; high values mean tight binding. The following applies: protein: recombinant; tags: SBP (GST cleaved off with PreScission; pGEX-GST-SBP). In short, it runs like this: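 Duplicate measurements used two independent batches of recombinant SBP-tagged TDP-43, which was captured on streptavidin beads at 5, 50 or 500 nM. The beads were incubated with 500 nM of an in vitro-transcribed 260-nt 3′ UTR oligo pool for 1 h at 4 °C in 25 mM Tris-HCl, 150 mM KCl, 3 mM MgCl2, BSA and SUPERase IN. After washing, biotin elution, reverse transcription, PCR amplification and sequencing, binding was expressed as R: each oligo's normalized read abundance in the bound sample over its abundance in input.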
Sequence of TDP-43 (Q13148 whole entry): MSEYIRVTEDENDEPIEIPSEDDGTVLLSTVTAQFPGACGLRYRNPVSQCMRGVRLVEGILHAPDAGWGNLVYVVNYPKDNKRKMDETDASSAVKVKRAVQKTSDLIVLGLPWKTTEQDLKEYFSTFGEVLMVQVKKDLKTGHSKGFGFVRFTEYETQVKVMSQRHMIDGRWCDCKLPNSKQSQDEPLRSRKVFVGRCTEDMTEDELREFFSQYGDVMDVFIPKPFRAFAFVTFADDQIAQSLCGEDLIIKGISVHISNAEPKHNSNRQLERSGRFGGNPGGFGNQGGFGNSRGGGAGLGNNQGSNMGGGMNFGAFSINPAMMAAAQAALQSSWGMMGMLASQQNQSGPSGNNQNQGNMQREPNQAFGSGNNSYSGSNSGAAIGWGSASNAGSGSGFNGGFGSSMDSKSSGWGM
B1: the binding signal is 1.48 R (bound/input frequency ratio).
With B2 the figure was 2.44 R (bound/input frequency ratio); with B3, 1.42 R (bound/input frequency ratio).
With B4 the figure was 1.1 R (bound/input frequency ratio); with B5, 0.252 R (bound/input frequency ratio).
With B6 the figure was 0.253 R (bound/input frequency ratio); with B7, 0.902 R (bound/input frequency ratio).
On to B8, for which the binding signal was 6.94 R (bound/input frequency ratio).
In the case of B9, the binding signal was 6.55 R (bound/input frequency ratio).
With B10 the figure was 9.24 R (bound/input frequency ratio); with B11, 3.69 R (bound/input frequency ratio).
The value for B12 was 6.46 R (bound/input frequency ratio); that for B13 was 4.83 R (bound/input frequency ratio); that for B14 was 2.94 R (bound/input frequency ratio).
The value for B15 was 5.45 R (bound/input frequency ratio).
B16: the binding signal is 3.2 R (bound/input frequency ratio).
